# Data published in PubChem BioAssay (NCATS).
# Results filed as inconclusive are left out. The source made the active and inactive calls. Unless noted, calls come from the whole dose curve; as a rule, active = well fitted curve in the direction sought with a large enough effect; inconclusive = small, poorly fitted or top-dose-only effect, or another doubt; inactive = no such curve, though single readings can be large; an effect the other way counts as inactive or inconclusive.
# What was measured:
# [1] = S16 Schwann cell PMP22 intronic element beta-lactamase assay (AID 624044; calls by dose curve;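 note: 0% = DMSO and -100% = potassium clavulanate positive control; nearly all actives have a fitted effect of over 15% in size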); conditions: S16 rat Schwann cells, PMP22 element beta-lactamase FRET, 24 h; series mostly up to 38.3 µM
# How it was run: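 Rat S16 Schwann cells with beta-Lac driven by a PMP22 intronic element, compound-treated 24 h at 37 °C. LiveBLAzer FRET B/G read: 460 nm normalized to potassium clavulanate vs DMSO; 535 nm FRET as viability; concentration-effect curves classified.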
# CP297 = test: qHTS profiling for inhibitors of Plasmodium falciparum proliferation (AID 504749);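 note: 0% = DMSO vehicle and full inhibition = artemisinin control; nearly all actives have a fitted effect of over 60% in size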; conditions: P. falciparum in erythrocytes, SYBR Green DNA, 72 h; series mostly up to 28.7 µM
# How it was run: (§1)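 Parasite proliferation within erythrocytes, 72 h exposure. Endpoint: SYBR Green I fluorescence after overnight lysis at room temperature. Controls: 0.29 uM artemisinin, DMSO.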
# CP315 = test: as above; conditions: P. falciparum in erythrocytes, SYBR Green DNA, 72 h; series mostly up to 28.7 µM
# How it was run: as §1
# DIV14 = test: as above; conditions: P. falciparum in erythrocytes, SYBR Green DNA, 72 h; series mostly up to 28.7 µM
# How it was run: as §1
# P93_24 = test: as above; conditions: P. falciparum in erythrocytes, SYBR Green DNA, 72 h; series mostly up to 28.7 µM
# How it was run: as §1
# [2] = target: DNA dC->dU-editing enzyme APOBEC-3G (Homo sapiens) (UniProt Q9HC16); test: qHTS for inhibitors of Vif-A3G interactions: Validation (AID 588379); conditions: Vif-A3G protein interaction assay; series mostly up to 46.1 µM; note: 0% is about no effect
# DNA dC->dU-editing enzyme APOBEC-3G (Homo sapiens), sequence (Q9HC16 whole entry, looked up): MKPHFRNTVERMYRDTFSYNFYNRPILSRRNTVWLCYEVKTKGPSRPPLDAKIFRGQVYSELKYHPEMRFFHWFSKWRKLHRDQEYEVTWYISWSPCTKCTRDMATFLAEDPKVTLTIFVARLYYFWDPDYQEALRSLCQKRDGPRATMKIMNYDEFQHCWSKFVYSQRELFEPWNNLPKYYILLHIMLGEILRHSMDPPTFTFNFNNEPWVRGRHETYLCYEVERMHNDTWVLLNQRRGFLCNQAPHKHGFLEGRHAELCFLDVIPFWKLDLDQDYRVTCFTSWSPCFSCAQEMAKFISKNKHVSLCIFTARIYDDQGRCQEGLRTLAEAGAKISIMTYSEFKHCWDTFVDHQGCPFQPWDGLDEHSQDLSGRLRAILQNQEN
# How it was run: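 HeLa cells stably expressing Vif and A3G-eYFP, 700 cells/well, incubated overnight at 37 deg C, then exposed to compound overnight at 37 deg C. Inhibition of Vif-mediated degradation read as increased yellow fluorescence (Ex 488/Em 500-530) by laser-scanning cytometry.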
# [3] = qHTS profiling of the MIPE4 collection as inhibitors of Plasmodium falciparum (3D7) proliferation (AID 743344; call rule not given here;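 note: scaled between DMSO vehicle wells and 0.29 µM artemisinin as full inhibition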); conditions: P. falciparum 3D7 in erythrocytes, SYBR Green DNA fluorescence, 72 h; at 28.5 µM (top of the series)
# How it was run: (§2)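 Erythrocytes infected with P. falciparum (0.3% parasitemia, 2.5% hematocrit) incubated with compounds 72 h at 37 C, 5% CO2. Lysis with saponin/Triton buffer containing SYBR Green I, overnight at room temperature in the dark; DNA fluorescence (485/535 nm) normalised to 0.29 uM artemisinin and DMSO.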
# [4] = qHTS profiling of the MIPE4 collection as inhibitors of Plasmodium falciparum (DD2) proliferation (AID 743345; call rule not given here); conditions: P. falciparum Dd2 in erythrocytes, SYBR Green DNA, 72 h; at 28.5 µM (top of the series)
# How it was run: as §2
# [5] = qHTS profiling of the MIPE4 collection as inhibitors of Plasmodium falciparum (DD2) proliferation (Rep 2) (AID 743346; call rule not given here); conditions: P. falciparum Dd2 in erythrocytes, SYBR Green DNA, 72 h; at 28.5 µM (top of the series)
# How it was run: as §2
# [6] = qHTS profiling of the MIPE4 collection as inhibitors of Plasmodium falciparum (HB3) proliferation (AID 743347; call rule not given here;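 note: plate controls were DMSO vehicle wells for no effect and artemisinin wells for full effect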); conditions: P. falciparum HB3 in erythrocytes, SYBR Green DNA, 72 h; at 28.5 µM (top of the series)
# How it was run: as §2
# [7] = target: Estrogen receptor (Homo sapiens) (UniProt P03372); test: qHTS assay for small molecule agonists of estrogen receptor alpha signaling (AID 588514; calls by dose curve;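 note: 0% = vehicle only and 100% = reference agonist; nearly all actives have a fitted effect of over 70% in size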); conditions: ER-alpha-UAS-bla HEK293, beta-lactamase ratio, 18 h; series mostly up to 76.8 µM
# Estrogen receptor (Homo sapiens), sequence (P03372 whole entry, looked up): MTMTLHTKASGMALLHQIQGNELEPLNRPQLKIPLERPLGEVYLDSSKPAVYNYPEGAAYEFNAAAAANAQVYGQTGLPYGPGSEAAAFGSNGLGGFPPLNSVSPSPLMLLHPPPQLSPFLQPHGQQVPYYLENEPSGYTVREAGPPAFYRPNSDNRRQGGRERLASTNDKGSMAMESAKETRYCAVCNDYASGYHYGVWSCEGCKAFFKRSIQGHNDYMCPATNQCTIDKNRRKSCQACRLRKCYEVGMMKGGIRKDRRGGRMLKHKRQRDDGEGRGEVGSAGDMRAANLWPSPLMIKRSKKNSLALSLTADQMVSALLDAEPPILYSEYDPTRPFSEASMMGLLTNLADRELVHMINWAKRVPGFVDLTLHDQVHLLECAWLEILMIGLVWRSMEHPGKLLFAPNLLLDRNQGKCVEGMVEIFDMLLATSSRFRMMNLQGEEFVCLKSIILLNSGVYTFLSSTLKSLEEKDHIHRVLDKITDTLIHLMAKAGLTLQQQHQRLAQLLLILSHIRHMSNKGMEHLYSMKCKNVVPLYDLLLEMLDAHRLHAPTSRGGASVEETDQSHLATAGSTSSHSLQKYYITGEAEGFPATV
# How it was run: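 ER-alpha-UAS-bla GripTite HEK293 cells, 5000/well in 2% charcoal/dextran-stripped FBS medium, treated with compound titrations 18 h at 37 C. CCF4 beta-lactamase read by fluorescence after 2 h RT; normalised to 20 nM 17-beta-estradiol (100%) and DMSO (0%), Hill fit for EC50 and efficacy.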
# [8] = qHTS assay for small molecule antagonists of retinoid X receptor alpha signaling (AID 588546; active = well fitted inhibition curve with a large enough effect in the signal ratio, with a control signal flat, not every such curve was filed as active; the % refers to the signal ratio;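 note: cells stimulated with 9-cis-retinoic acid as agonist; % is set by controls: 0 for no effect and ±100 for the full control effect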); conditions: HEK293T RXRa-UAS-bla, beta-lactamase ratio, antagonist mode; measured here: W530 green channel, cytotoxicity proxy
# How it was run: (§3)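 Beta-lactamase reporter inhibition, read as CCF4 fluorescence ratio (ex 405, em 460/530 nm) after 2 h at RT. HEK293T UAS-bla cells, 2500/well, were stimulated with 9-cis-RA at 500 or 100 nM final alongside test compound for 18 h at 37 C.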
# [9] = target: Retinoic acid receptor RXR-alpha (Homo sapiens) (UniProt P19793); test: as above; conditions: HEK293T RXRa-UAS-bla, beta-lactamase ratio, antagonist mode
# Retinoic acid receptor RXR-alpha (Homo sapiens), sequence (P19793 whole entry, looked up): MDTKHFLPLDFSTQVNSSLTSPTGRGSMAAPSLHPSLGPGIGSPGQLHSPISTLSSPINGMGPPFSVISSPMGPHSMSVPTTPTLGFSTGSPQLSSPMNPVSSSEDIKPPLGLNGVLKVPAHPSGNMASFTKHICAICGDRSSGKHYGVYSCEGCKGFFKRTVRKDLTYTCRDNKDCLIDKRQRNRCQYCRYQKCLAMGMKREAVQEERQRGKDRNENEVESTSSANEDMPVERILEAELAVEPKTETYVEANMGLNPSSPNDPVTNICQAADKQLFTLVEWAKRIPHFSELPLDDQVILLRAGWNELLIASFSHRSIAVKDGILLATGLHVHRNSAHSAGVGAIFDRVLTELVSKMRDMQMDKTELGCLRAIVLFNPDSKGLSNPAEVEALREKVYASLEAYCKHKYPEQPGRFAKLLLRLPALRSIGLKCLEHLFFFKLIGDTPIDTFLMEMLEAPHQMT
# How it was run: as §3
# [10] = target: Bile acid receptor (Homo sapiens) (UniProt Q96RI1); test: qHTS assay for small molecule antagonists of farnesoid X receptor signaling (AID 588526; calls by dose curve; note: % is set by controls: 0 for no effect and ±100 for the full control effect); conditions: HEK293T FXR-UAS-bla, beta-lactamase ratio, antagonist mode; series mostly up to 76.7 µM
# Bile acid receptor (Homo sapiens), sequence (Q96RI1 whole entry, looked up): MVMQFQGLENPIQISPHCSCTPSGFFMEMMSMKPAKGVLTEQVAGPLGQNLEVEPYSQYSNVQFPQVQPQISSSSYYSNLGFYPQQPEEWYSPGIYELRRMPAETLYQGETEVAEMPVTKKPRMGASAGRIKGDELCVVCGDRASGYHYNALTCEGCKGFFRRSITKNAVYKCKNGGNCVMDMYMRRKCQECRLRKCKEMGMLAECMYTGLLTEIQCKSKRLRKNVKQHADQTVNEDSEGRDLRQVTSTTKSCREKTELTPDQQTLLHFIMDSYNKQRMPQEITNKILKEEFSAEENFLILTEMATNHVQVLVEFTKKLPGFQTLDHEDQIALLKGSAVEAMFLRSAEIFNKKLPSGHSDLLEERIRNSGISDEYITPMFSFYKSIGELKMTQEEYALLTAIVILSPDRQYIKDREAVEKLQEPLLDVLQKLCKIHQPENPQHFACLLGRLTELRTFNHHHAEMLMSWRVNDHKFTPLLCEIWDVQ
# How it was run: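 Concentration-response titrations were fitted to the Hill equation for half-maximal inhibition and maximal response, with data normalised to 50 uM chenodeoxycholic acid and DMSO control wells. Cells: FXR-UAS-bla HEK293T, dialyzed FBS.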
# [11] = qHTS assay for small molecule agonists of retinoid X receptor alpha signaling (AID 588544; calls by dose curve;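 for activation: 0% = DMSO basal wells and 100% = reference agonist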); conditions: HEK293T RXRa-UAS-bla, beta-lactamase reporter, 18 h; 530 nm emission
# [12] = target: Retinoic acid receptor RXR-alpha (Homo sapiens) (UniProt P19793); test: as above; conditions: HEK293T RXRa-UAS-bla, beta-lactamase reporter, 18 h; series mostly up to 76.7 µM
# [13] = qHTS assay for small molecule activators of the p53 signaling pathway (AID 651743; active = well fitted activation curve with a large enough effect in the signal ratio, not every such curve was filed as active; the % refers to the signal ratio; note: % of control where 0% means no effect); conditions: HCT-116 p53RE-bla, beta-lactamase FRET ratio, 16 h; activation: stronger effect = higher value
# How it was run: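 Cell-based beta-lactamase reporter (p53 response elements, HCT-116 background). After a 5-hour preincubation, cells received compound for 16 hours at 37 C; substrate development ran 2 hours at room temperature.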
# [14] = qHTS assay for small molecule activators of the nuclear factor-kappa B (NF-kB) signaling pathway (AID 651749; active = well fitted activation curve with a large enough effect in the signal ratio; the % refers to the signal ratio; note: % of control where 0% means no effect); conditions: NF-kB-bla ME-180 cells, beta-lactamase FRET ratio, 16 h; stronger effect = higher value
# How it was run: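 Screening used 2,000 ME-180 reporter cells per well exposed to pinned compound (23 nL) or DMSO; after 16 hr at 37C, beta-lactamase expression under NF-kB control was assessed through FRET.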
# [15] = qHTS assay for cell viability of HEK293 cells (AID 743288); conditions: ATP luminescence (CellTiter-Glo), 18 h; max response: stronger effect = lower value; note: % is set by controls: 0 for no effect and ±100 for the full control effect; nearly all actives have a fitted effect of over 50% in size
# How it was run: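 Total intracellular ATP, measured with a luciferase-coupled reagent, indicates the number of viable HEK293 cells. Exposure to test chemicals lasts 18 h at 37 C in 1,536-well format at 2,000 cells/well.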
smiles,measurement,setting,value
CC(C)CN(C[C@@H](OP(=O)(O)O)[C@H](Cc1ccccc1)NC(=O)O[C@@H]1CCOC1)S(=O)(=O)c1ccc(N)cc1,Potency,[1],inactive
same,Potency,CP297,inactive
same,Potency,CP315,inactive
same,Potency,DIV14,inactive
same,Potency,P93_24,inactive
O=c1ccc2cc3ccoc3cc2o1,outcome,[2],inactive
CCCCCCCCCCCCCCCCn1cc[n+](Cc2ccccc2)c1C,"parasite growth, % of DMSO control",[3],5.58%
same,"parasite growth remaining, % of DMSO control (lower = more inhibition)",[4],6.21%
same,"parasite growth, % of control (lower = inhibition)",[5],8.98%
same,"growth, % of control",[6],5.99%
CCCCCCCCOC(=O)c1cc(O)c(O)c(O)c1,Potency,[7],inactive
same,max response,[8],-11.7%
same,max response,[9],-18.9% (inactive)
O=C(O)CCCCCCCCC(=O)O,outcome,[10],inactive
same,max response,[11],9.91%
same,outcome,[12],inactive
same,activation,[13],0.877% (inactive)
same,activation,[14],-1.2% (inactive)
same,max response,[15],-12.5% (inactive)
